This is an account of results in PubChem BioAssay AID743286 (National Center for Advancing Translational Sciences (NCATS), 2014).

SMILES strings stand for the structures. Hit rate of the full screen: of about 1,100 compounds, about 340 (31%) were called active. Roughly 40% stayed inconclusive and do not appear here. The call rests on the fitted dose curve; in most records, active means well fitted inhibition curve with a large enough effect; inconclusive means small, poorly fitted or top-dose-only effect; inactive means flat fitted curve, though single readings scatter. Not all results are given here. Where a call stands in place of a potency, no number is given.
Potency means the concentration at half of the fitted maximal effect.

Chain of Phosphatidylinositol 5-phosphate 4-kinase type-2 alpha (Homo sapiens) (P48426 whole entry, looked up): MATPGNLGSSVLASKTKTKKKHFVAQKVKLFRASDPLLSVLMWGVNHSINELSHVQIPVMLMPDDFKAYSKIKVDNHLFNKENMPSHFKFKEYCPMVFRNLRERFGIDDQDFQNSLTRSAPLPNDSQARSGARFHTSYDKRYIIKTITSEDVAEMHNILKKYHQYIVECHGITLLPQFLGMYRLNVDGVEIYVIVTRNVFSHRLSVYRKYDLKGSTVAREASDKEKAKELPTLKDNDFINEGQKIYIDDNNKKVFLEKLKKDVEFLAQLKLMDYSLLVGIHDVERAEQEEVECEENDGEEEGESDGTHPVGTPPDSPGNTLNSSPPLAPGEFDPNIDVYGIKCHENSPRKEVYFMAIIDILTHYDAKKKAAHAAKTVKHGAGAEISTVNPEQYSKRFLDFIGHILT

In this experiment the target is Phosphatidylinositol 5-phosphate 4-kinase type-2 alpha (Homo sapiens) (UniProt P48426). Description: qHTS for Inhibitors of PI5P4K: Confirmation in Primary Assay. Further: nearly all actives have a fitted effect of over 65% in size. Conditions: PI5P4Kalpha enzyme, ADP-Glo luminescence, 60 min; series mostly up to 76.9 µM. The essentials:
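Hits from a qHTS screen were retested in the same PI5P4Kα ADP-Glo format: 5 microM ATP, HEPES pH 7.4 buffer with CHAPS and EGTA, 60 min room-temperature reaction, single end-point luminescence read.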
Consider `Cc1sc2ncn(CC(=O)N3CCC(C(N)=O)CC3)c(=O)c2c1S(=O)(=O)N1CC(C)CC(C)C1` (stereo not given), for which the Potency result was “inactive”.

Turning to `COCCN(C(=O)COC(=O)c1cc2c(s1)CCC2)c1c(N)n(Cc2ccccc2)c(=O)[nH]c1=O`, the Potency is 3.16 µM (active).

With `Cc1cc(-c2nc3c4c5c(sc4[nH]c(=O)n3n2)CCC5)c(C)o1`, the Potency was 15.8 µM (active). Next, `COc1ccc(-c2csc(NC(=O)c3ccccc3F)c2C(=O)O)cc1`: “inactive”; `O=C(OCC(=O)N1N=C(c2ccc(Cl)cc2)CC1c1ccco1)c1cccnc1` (stereo not given): “inactive”. Next, `CCOC(=O)C1CCCN(C(=O)c2ccc(F)c(C)c2)CC1` (stereo not given): “inactive”. The entry for `O=C(NC1CCCC1)C(c1ccncc1)N(C(=O)c1csnn1)c1ccccc1F` (stereo not given) is “inactive”; for `O=S(=O)(c1ccccc1)N1N=C(c2cccs2)CC1c1ccc(Br)cc1` (stereo not given) it is “inactive”. With `CC1CCN(C(=O)c2ccc(COc3ccccc3Cl)o2)CC1`, the Potency entry is “inactive”. `Cc1ccc(-c2csc(NC(=O)c3ccno3)n2)cc1`: the Potency was 28.2 µM (active). The entry for `CCNC(=O)c1ccccc1SCC(=O)Nc1ccc(F)cc1` is “inactive”.

Take `CNC(=O)COC(=O)c1cc(-c2ccco2)nc2ccccc12`: the Potency is 12.6 µM (active).

As to `Cc1ccc(-c2csc(NS(=O)(=O)c3cccc(F)c3)n2)o1`, the Potency was 11.2 µM (active). As to `O=C(Nc1nccs1)c1cc(-c2ccco2)nc2ccccc12`, the Potency is 3.98 µM (active).

With `CC(C)c1ccc(CNc2nc(NCC3CC3)nc3ccsc23)cc1`, the Potency result was “inactive”.

Regarding `O=C(NCC1CCCCC1)c1cccc([N+](=O)[O-])c1`, the Potency entry is “inactive”. The figure for `Cc1cccc(NC(=O)CNC(=O)c2cccc(-n3cccc3)c2)c1C` is 6.31 µM (active); for `CCS(=O)(=O)Nc1ccc(-c2nc3cccnc3s2)cc1` it is 22.4 µM (active); for `O=C(OCc1nnc(-c2ccccc2)o1)c1ccc2ccccc2n1` it is “inactive”.

As for `COc1ccc(Cl)cc1C(Nc1cccnc1)c1ccc2cccnc2c1O` (stereo not given), the Potency is 12.6 µM (active). Next, `Cn1c(=O)c2c(-c3ccccc3)n(-c3cccc(O)c3)cc2n(C)c1=O`: “inactive”; `Cc1ccc(Nc2nc(NCc3ccco3)c3ccccc3n2)cc1`: 35.5 µM (active); `Cc1ccc(NC(=O)Nc2cccs2)cc1`: “inactive”. The entry for `O=c1[nH]c(N2CCOCC2)cc2ccccc12` is “inactive”; for `Cc1ccc2c(CC(=O)OCC(=O)N(CC(C)C)c3c(N)n(Cc4ccccc4)c(=O)[nH]c3=O)coc2c1` it is “inactive”. The entry for `COc1ccccc1CNc1nc(NCc2cccc(OC)c2OC)c2sccc2n1` is “inactive”; for `Cn1c(=O)c2[nH]c(-c3ccc(S(=O)(=O)O)cc3)nc2n(C)c1=O` it is 12.6 µM (active). Regarding `O=C(Nc1cccc(S(=O)(=O)NC2=NCCC2)c1)c1cc(-c2ccco2)nc2ccccc12`, the Potency is 2.51 µM (active). Next, `COc1cccc(CNc2nc(NC(C)C)nc3ccsc23)c1`: “inactive”; `O=C(CSC1=NCCS1)NCc1ccco1`: “inactive”. For the compound `Cc1cc(C)cc(NC(=O)Cn2nnc(C(=O)NCc3ccc(F)cc3)c2N)c1`, the Potency entry is “inactive”.

As for `CCCCc1c(Cc2ccccc2)ncn1CCc1ccccc1OC`, the Potency result was “inactive”. The figure for `O=C(Nc1ccc(S(=O)(=O)Nc2nccs2)cc1)c1nn(-c2ccc(F)cc2)ccc1=O` is 15.8 µM (active); for `N#CC1=C2SCN(c3ccccc3)CN2C(=O)CC1c1c(Cl)cccc1Cl` (stereo not given) it is 22.4 µM (active); for `O=C(CSc1nncn1-c1ccccc1)Nc1ccc(N2CCOCC2)cc1` it is “inactive”. As for `CC(C)(C(=O)N1CCC1(C)C(=O)NS(=O)(=O)c1ccc(C#N)cc1)c1ccccc1` (stereo not given), the Potency result was “inactive”. Next, `NS(=O)(=O)c1ccc(NC(=O)c2ccc(S(=O)(=O)N3CCc4ccccc43)cc2)cc1`: 14.1 µM (active); `O=C1NC(c2cccs2)Nc2ccccc21` (stereo not given): “inactive”; `CCOc1ccc(OCc2ccc(C(=O)N3CCOCC3)cc2)cc1`: “inactive”. As to `COCCCNC(=O)c1ccc2c(=O)n(CC3CCCO3)c(=S)[nH]c2c1` (stereo not given), the Potency result is “inactive”. The figure for `O=S(=O)(Nc1ccc(-c2nc3cccnc3s2)cc1)c1ccc(Cl)s1` is 14.1 µM (active); for `NC(=O)C1CCN(CC(=O)Nc2ccc3c(c2)OCCO3)CC1` it is “inactive”; for `N#Cc1c(SCC(=O)Nc2nc3ccc(Br)cc3s2)sc2c(O)cc(=O)[nH]c12` it is 4.47 µM (active).

Consider `COc1ccc(C2CC(=O)N3CN(c4ccc(C)c(Cl)c4)CSC3=C2C#N)cc1OC` (stereo not given), for which the Potency entry was “inactive”.

Regarding `Cc1ccc(S(=O)c2ccc(NC(=O)C3CC3)cc2C#N)cc1` (stereo not given), the Potency entry is “inactive”. Next, `CCCOc1ccc(CSc2ncn[nH]2)cc1`: “inactive”; `CN1CCN(C(c2ccc(Br)cc2)c2cc(Cl)c3cccnc3c2O)CC1` (stereo not given): 15.8 µM (active).

Take `O=C(CC1C(=O)NCCN1CC1CCCCC1)NCc1cc(F)ccc1F` (stereo not given): the Potency entry was “inactive”. As to `CCCCCCCCN1C(=O)[C@H](CC(=O)NCc2ccc(C)o2)C[C@@]2(C(=O)OC)CC(C)(C)CC=C12`, the Potency entry was “inactive”. Next, `Cc1ccc(C(c2nnnn2CS(=O)(=O)c2ccc(C)cc2)N2CCC(C)CC2)cc1` (stereo not given): “inactive”; `COc1ccc(CCn2c(O)cc3nn(-c4nc5ccccc5s4)c(=O)c-3c2C)cc1`: 11.2 µM (active); `O=C(CCNS(=O)(=O)c1ccc(Br)s1)NCc1ccccc1Cl`: “inactive”. The entry for `COc1ccc(N(C(=O)C2CSC(=O)C2)C(C(=O)NC(C)(C)C)c2ccncc2)cc1` (stereo not given) is “inactive”. The entry for `CCOC(=O)C1(C)CCCN(C(=O)c2ccccc2C(F)(F)F)C1` (stereo not given) is “inactive”. As for `CN(Cc1ccccc1)C(=O)c1csc([C@H]2C[C@H](O)[C@@H](CO)O2)n1`, the Potency result was “inactive”. The entry for `COc1cc(OC)cc(-c2nnc(NC(=O)CCS(=O)(=O)c3ccc(C)cc3)o2)c1` is “inactive”.

Consider `OCCCNc1nccc(-c2cc(Nc3cccc(Cl)c3)ncn2)n1`, for which the Potency was 14.1 µM (active). The figure for `CCc1ccc(C2CC(=O)N3CN(c4ccccc4)CSC3=C2C#N)cc1` (stereo not given) is 28.2 µM (active); for `CNC(=O)c1nc(C)n(-c2ccc(Cl)cc2Cl)n1` it is “inactive”.

Take `COc1ccc(C(=O)NCCSc2ccccc2)cc1OC`: the Potency result was “inactive”. The entry for `Cc1noc(C)c1C(=O)Nc1ccc(-n2ccc(C(F)(F)F)n2)cc1` is “inactive”; for `Cc1c(Cl)cccc1NC(=O)Cn1nnc(C(=O)NCc2cccs2)c1N` it is “inactive”. The figure for `Cc1cc(NC(=O)CSc2sc3c(O)cc(=O)[nH]c3c2C#N)ccc1Br` is 8.91 µM (active). The entry for `Cc1cc(C(=O)Nc2cccc3c2O[C@@H](CN(C)S(C)(=O)=O)[C@H](C)CN([C@@H](C)CO)C3=O)n(C)n1` is “inactive”. Consider `CC1(C)Cc2cccc(OCC(=O)NCCOc3ccccc3)c2O1`, for which the Potency entry was “inactive”. `CC(=O)N1CCN(S(=O)(=O)c2cccc(C(=O)Nc3ccc(F)c(F)c3)c2)CC1`: the Potency result is “inactive”. On to `COc1cccc(CNS(=O)(=O)c2ccccc2Br)c1OC`, for which the Potency result was “inactive”. For the compound `Cc1ccc(NC(=O)CN(C)C(=O)c2cc(-c3ccco3)nc3ccccc23)cc1`, the Potency is 8.91 µM (active). Regarding `COc1ccc(S(=O)(=O)N2CCN(C(=O)c3cc4c(s3)CCC4)CC2)cc1`, the Potency is 7.08 µM (active).

Regarding `O=C(c1cc(-c2ccco2)nc2ccccc12)N(Cc1nnc(-c2ccc(Cl)cc2)o1)C1CC1`, the Potency result is “inactive”. As to `COCCn1c(SCC(=O)Nc2cccc(S(N)(=O)=O)c2)nc2cc(Cl)ccc2c1=O`, the Potency entry is “inactive”. Next, `O=c1c2ccccc2cnn1-c1nc2ccccc2[nH]1`: 25.1 µM (active); `CCOC(=O)c1nnn(-c2ccccc2)c1C`: “inactive”; `O=S1(=O)CC(N2CCSCC2)CN1Cc1cn(Cc2ccc(F)cc2)nn1` (stereo not given): “inactive”.

For the compound `CC(C)OC(=O)c1c(NS(=O)(=O)c2ccccc2)sc2c1CCCC2`, the Potency result is “inactive”.

Regarding `COc1cccc(N2CCN(C(=O)c3ccc(CS(=O)c4ccccc4C)o3)CC2)c1` (stereo not given), the Potency result was “inactive”.

In the case of `Cc1ccc(NC(=O)c2cccc(C(=O)Nc3ccc(C)cc3C(=O)O)c2)c(C(=O)O)c1`, the Potency was 8.91 µM (active). Turning to `CC(=O)NC(c1ccc(C)cc1)c1cc([N+](=O)[O-])c2cccnc2c1O` (stereo not given), the Potency entry is “inactive”. Next, `CCCCC1Cc2[nH][nH]c(=O)c2C(c2ccc(F)cc2)O1` (stereo not given): “inactive”. `O=C(NCc1ccc(F)cc1)C1CCN(c2cnccn2)CC1`: the Potency entry was “inactive”. In the case of `O=C(Cn1cc(COc2ccc(Br)cc2[N+](=O)[O-])nn1)c1ccc(O)cc1`, the Potency entry is “inactive”. For the compound `CC(=O)c1ccc(NC(=O)CC2Nc3cccc4cccc(c34)NC2=O)cc1` (stereo not given), the Potency was 3.98 µM (active). `Cc1nc2ccccc2nc1OCC(=O)NCc1ccc2c(c1)OCO2`: the Potency entry is “inactive”. Next, `O=C(NCCN1CCN(c2ccccc2)CC1)C1CCCN(S(=O)(=O)c2cnc[nH]2)C1` (stereo not given): “inactive”. Next, `FC(F)(F)C1=Nc2cccc3cccc(c23)N1`: 3.98 µM (active). Next, `CCCCC(=O)N(Cc1ccc2c(c1)OCO2)Cc1nc2ccccc2c(=O)[nH]1`: “inactive”; `COc1ccccc1Nc1ccc2c(O)cc(S(=O)(=O)O)cc2c1`: 3.16 µM (active); `OC(c1ccc(Cl)c(F)c1)c1ncc(-c2ccc(Oc3ccccc3)cc2)[nH]1` (stereo not given): “inactive”. Consider `O=C(Nc1nnc(-c2ccc(Cl)cc2)o1)c1nc2ccccc2s1`, for which the Potency is 14.1 µM (active). Regarding `COc1cccc(NS(=O)(=O)c2ccc3c(c2)C2C=CCC2C(c2ccc(C(=O)O)cc2)N3)c1` (stereo not given), the Potency is 31.6 µM (active).

With `O=C(NCCc1ccccc1)C(c1cccs1)N(C(=O)c1csnn1)C1CC1` (stereo not given), the Potency entry was “inactive”. Turning to `Cc1ccc(-n2c(SCC(=O)Nc3ccc4c5c(cccc35)CC4)nc(O)cc2=O)cc1`, the Potency result was “inactive”.

Take `Cc1ccc(CNc2ncnc3ccc(-c4ccc(CO)o4)cc23)o1`: the Potency entry is “inactive”. Next, `CCOC(=O)Nc1ccc(NCc2ccc(F)cc2)nc1N`: 31.6 µM (active). In the case of `O=C(NCCCCc1ccccc1)c1cccc(NC(=O)C2CC2)c1`, the Potency result is “inactive”. The figure for `CCCCC1=CC2=CC(=O)C(C)(OC(=O)C3CCCC3)C(=O)C2=CO1` (stereo not given) is 15.8 µM (active); for `Cc1ccc2c(c1)N(CC(=O)N1CCCCCC1)C(=O)C(C)O2` (stereo not given) it is “inactive”. The entry for `Cc1csc(=O)n1CCC(=O)OCC(=O)Nc1ccc(N2CCOCC2)cc1` is “inactive”. Regarding `Cc1nnc(-c2ccccc2)nc1N(C)C`, the Potency entry was “inactive”. The figure for `CCCN(C(=O)c1cccc(-n2cccc2)c1)c1c(N)n(Cc2ccccc2)c(=O)[nH]c1=O` is 7.08 µM (active).
